Results filed as inconclusive are left out. Active and inactive are the calls of the source. Calls come from the whole dose curve; as a rule, active = well fitted inhibition curve with a large enough effect; inconclusive = small, poorly fitted or top-dose-only effect, or effect the other way; inactive = flat fitted curve, though single readings scatter. Numbered stars: 1 amine (or outer) side, 2 acyl side, 3 side chain; on linkers, the order of the positions; unused ones are H or OH. Bridge positions count the residues as written; N and C are the ends. Square brackets hold non-standard residues; d marks the D form. Peptide text beside a SMILES is read from it. I, II: the chains in the order shown. Actinocin(9to1) = Cc1c2oc3c(C)ccc(C(=O)[*:1])c3nc-2c(C(=O)[*:2])c(N)c1=O; NMeV = CN[C@H](C(=O)O)C(C)C; Sar = CNCC(=O)O

The target in this experiment is ATP-dependent 6-phosphofructokinase (Trypanosoma brucei brucei) (UniProt O15648). The experiment is described as follows: qHTS Assay to Find Inhibitors of T. brucei phosphofructokinase: hit validation (AID 492961).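 Note: luminescence reports ADP formed as PFK phosphorylates fructose-6-phosphate with ATP.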 As to conditions: T. brucei PFK, ADP-Glo luminescence; series mostly up to 51.4 µM. The source says: NIH Molecular Libraries Probe Production Network [MLPCN] NIH Chemical Genomics Center [NCGC] Grant: 1 R03 MH092153-01 PI Name: Malcolm Walkinshaw, University of Edinburgh NCGC Assay Overview: Various species of the protozoan family Trypanosomatidae are responsible for a range of serious human diseases in tropical and subtropical areas of the world. […] Many of the disorders caused by trypanosomatids are fatal if left untreated, but most currently used drugs are inefficient and toxic. […] Oxidative metabolism involving the mitochondrial tricarboxylic acid cycle and oxidative phosphorylation are repressed in these parasites, and recent RNA interference (RNAi) experiments have shown that even partial depletion of certain individual glycolytic enzymes can lead to the death of cultured parasites. One such glycolytic enzyme, phosphofructokinase (PFK), catalyzes the formation of fructose-1,6-bisphosphate (F1,6BP) and ADP from fructose-6-phosphate (F6P) and ATP, and in many metabolic circumstances makes an important contribution to the control of flux through the glycolytic pathway. As a specific glycolytic target, PFK is particularly attractive as it catalyzes the first irreversible step in glycolysis, and structural and kinetic studies have shown very substantial and essential differences from corresponding host enzymes, allowing for the discovery of parasite-selective inhibitors. The goal of this screen is to find small-molecule inhibitors of T. brucei PFK using a biochemical assay that measures PFK activity as a function of ADP production. A luminescence-based assay for T. brucei PFK activity has been developed which uses luciferase to detect production of ADP. Traditional luciferase-based nucleotide detection reagents rely on ATP production as a direct substrate for the luciferase reaction; however, PFK catalyzes the transfer of a phosphate from ATP to F6P, resulting in the net depletion of ATP. To directly measure the ADP product of the PFK reaction, we used the ADP-Glo detection kit (Promega), which utilizes two separate reactions to 1) deplete all remaining uncatalyzed ATP and 2) convert all remaining ADP to ATP, which is then detected through a traditional luciferase-coupled reaction. Compounds were screened as a concentration-titration series that ranged from 57 uM to 0.7 nM.
Sequence of ATP-dependent 6-phosphofructokinase (Trypanosoma brucei brucei) (O15648 whole entry, looked up): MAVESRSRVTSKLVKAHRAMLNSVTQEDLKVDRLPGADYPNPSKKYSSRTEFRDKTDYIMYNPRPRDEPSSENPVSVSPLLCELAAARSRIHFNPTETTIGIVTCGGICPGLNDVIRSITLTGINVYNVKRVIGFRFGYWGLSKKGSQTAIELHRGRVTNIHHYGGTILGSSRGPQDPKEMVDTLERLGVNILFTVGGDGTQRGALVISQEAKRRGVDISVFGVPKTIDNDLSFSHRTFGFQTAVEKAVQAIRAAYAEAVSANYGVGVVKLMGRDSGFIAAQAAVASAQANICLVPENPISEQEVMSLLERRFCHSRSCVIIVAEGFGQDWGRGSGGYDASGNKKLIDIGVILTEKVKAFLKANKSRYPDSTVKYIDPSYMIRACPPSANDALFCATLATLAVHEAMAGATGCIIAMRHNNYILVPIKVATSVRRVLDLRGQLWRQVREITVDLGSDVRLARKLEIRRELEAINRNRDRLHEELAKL
NCGC Assay Protocol Summary: Substrate buffer was dispensed into white, solid 1536-well plates at 3uL/well in 0.1M triethanolamine (TEA) buffer, pH 8.0, containing final concentrations of 5 mM MgCl2, 0.01% Tween20, 0.5 mM fructose-6-phosphate (F6P) and 0.1mM ATP. Then, 23 nL of compounds or DMSO were delivered to each well using a pin tool. One uL T. brucei PFK (0.1M TEA, 0.01% Tween20, 0.1% bovine serum albumin (BSA) and 1.25nM PFK, final concentrations) was then dispensed, and plates were incubated at room temperature for 45 min. The luminescent detection reagent, ADP-Glo (Promega), was then added in two steps: the first reagent, ADP-Glo (which converts remaining uncatalyzed ATP), was added at 2.5uL/well and incubated for ten minutes at room temperature, and the second component, Kinase Detection reagent (which converts ADP to ATP as a substrate for luciferase-based luminescence), was added immediately after at 5uL/well, followed by one final ten minute room temperature incubation. The plates were measured on a ViewLux plate reader for luminescent signal using a clear filter with a one second exposure. The %Activity was determined from the corrected luminescence values. As no specific T. brucei PFK inhibitors have been identified in the literature, 1x (1.25nM) and 0x PFK enzyme controls (untreated) were included to normalize %Activity of identified inhibitors; 0x enzyme values corresponded to 100%Activity (full inhibition), while 1x PFK enzyme values were used to normalize 0%Activity (no inhibition). Concentration-response curves were fitted to the signals arising from the resulting luminescence. […]
On to `NP(N)(=O)NC(=O)c1ccc(F)cc1`, for which the call was inactive.
As for `O=c1[nH]c2ccccc2n1CCCN1CCC(n2c(=O)[nH]c3cc(Cl)ccc32)CC1`, the entry is “inactive”.
`C[C@]12C/C(=C/O)C(=O)C[C@@H]1CC[C@@H]1[C@@H]2CC[C@@]2(C)[C@H]1CC[C@]2(C)O`: the molecule was classed as inactive.
As for `CN1C(=S)CN=C(c2ccccc2)c2cc(Cl)ccc21`, the entry is “inactive”.
For `CCN(C(C)=O)c1cccc(-c2ccnc3c(C#N)cnn23)c1` the value was “inactive”.
For `CC[C@@H](CO)NC(=O)[C@@H]1C=C2c3cccc4c3c(cn4C)C[C@H]2N(C)C1` the value was “inactive”; for `c1ccc2c(c1)Nc1ccccc1S2`, “inactive”.
With `CC(=O)[C@H]1CC[C@H]2[C@@H]3CC[C@H]4C[C@](C)(O)CC[C@]4(C)[C@H]3CC[C@]12C`, the result was inactive.
For `CC1OC(C)OC(C)O1` (stereo not given) the value was “inactive”; for `OCCOc1ccccc1`, “inactive”; for `CCCC1CCCCN1` (stereo not given), “inactive”.
As for `COc1ccc(C(CN(C)C)C2(O)CCCCC2)cc1` (stereo not given), the entry is “inactive”; as for `Cc1ccc(-c2nc3ccc(C)cn3c2CC(=O)N(C)C)cc1`, “inactive”; as for `NCCc1cc(O)c(O)cc1O`, “inactive”.
As for `CC(C)CC(N(C)C)C1(c2ccc(Cl)cc2)CCC1` (stereo not given), the entry is “inactive”; as for `O=C(NC(O)C(Cl)(Cl)Cl)NC(O)C(Cl)(Cl)Cl` (stereo not given), “inactive”.
On to `CCOC(=O)C1(c2ccccc2)CCN(CCC(C#N)(c2ccccc2)c2ccccc2)CC1`, for which the result was inactive.
As to `Oc1cc(Cl)ccc1Oc1ccc(Cl)cc1Cl`, the outcome was inactive.
As for `CCN(CC)CCOC(=O)C(O)(c1ccccc1)c1ccccc1`, the entry is “inactive”.
As for `CCC(C(N)=O)N1CCCC1=O` (stereo not given), the entry is “inactive”; as for `CCOP(=S)(OCC)Oc1cc(C)nc(C(C)C)n1`, “inactive”.
For `C#CCOC(C(=O)OCCN(C)C)(c1ccccc1)c1ccccc1` the value was “inactive”; for `CC(C)(C)NCC(O)c1cc(Cl)c(N)c(Cl)c1` (stereo not given), “inactive”; for `Cc1c2oc3c(C)ccc(C(=O)N[C@@H]4C(=O)N[C@H](C(C)C)C(=O)N5CCC[C@H]5C(=O)N(C)CC(=O)N(C)[C@@H](C(C)C)C(=O)O[C@@H]4C)c3nc-2c(C(=O)N[C@@H]2C(=O)N[C@H](C(C)C)C(=O)N3CCC[C@H]3C(=O)N(C)CC(=O)N(C)[C@@H](C(C)C)C(=O)O[C@@H]2C)c(N)c1=O` (I: T[dV]P[Sar][NMeV] / II: T[dV]P[Sar][NMeV]; ester I:1-I:C, II:1-II:C; linker I:N-II:N via Actinocin(9to1)), “inactive”.
Regarding `O=[N+]([O-])c1cc([As](=O)(O)O)ccc1O`, the molecule was classed as inactive.
For `COc1ccc(C(=O)c2c(C)n(CCN3CCOCC3)c3ccccc23)cc1` the value was “inactive”.
In the case of `CN(C)CCc1ccc(O)cc1`, the molecule was called inactive.
Turning to `CC1NCCOC1c1ccccc1` (stereo not given), the molecule was called inactive.
As for `N[C@@H](Cc1ccc(N(CCCl)CCCl)cc1)C(=O)O`, the entry is “inactive”; as for `CC(C)NCC(O)c1ccccc1Cl` (stereo not given), “inactive”.
As for `C=C1CC[C@@]2(O)[C@H]3Cc4ccc(O)c5c4[C@@]2(CCN3CC2CC2)[C@H]1O5`, the entry is “inactive”.
For `CC(=O)Nc1cc([As](=O)(O)O)ccc1O` the value was “inactive”; for `Cn1c(CCCC(=O)O)nc2cc(N(CCCl)CCCl)ccc21`, “inactive”; for `CN1CCN(C(=O)O[C@H]2c3nccnc3C(=O)N2c2ccc(Cl)cn2)CC1`, “inactive”.
Regarding `CC[N+]1(C)CCCC(OC(=O)C(O)(c2ccccc2)c2ccccc2)C1` (stereo not given), the result was inactive.
For `FC(F)(F)c1cccc(C2=CCN(CCc3ccc4ccccc4c3)CC2)c1` the value was “inactive”; for `CC(C)=CC1C(C(=O)OCc2cccc(Oc3ccccc3)c2)C1(C)C` (stereo not given), “inactive”.
As for `O=P1(NCCCl)OCCCN1CCCl` (stereo not given), the entry is “inactive”.
As for `CC(C)(N)Cc1ccc(Cl)cc1`, the entry is “inactive”; as for `CC[N+](CC)(CC)CC`, “inactive”.
